High-throughput results deposited in PubChem by The Scripps Research Institute Molecular Screening Center.
SMARCA2 act = increases SMARCA2 function in MMTV reporter cells; MG213 cells, MMTV-luciferase reporter, dexamethasone, overnight; activation, % at 9.1 µM; 370,000 tested, 1% active; AID 652017; in the data active = activation above about 7.8%
hgDAF-12 ag = agonists of H. glycines DAF-12 nuclear receptor | HEK293 GAL4-hgDAF12 UAS-luciferase reporter, agonist luminescence; normalized to butyrate control | activation, % at 6.8 µM | 370,000 tested, 1.8% active | AID 687014;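 active = activation above a cutoff set at the mean of all screened compounds plus 3 SD, cut at about 10% in these data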
hcDAF-12 act = activates DAF-12 receptor from parasite H. contortus; HEK293 hcDAF-12 lit1-tk-luc reporter, luminescence; 0% DMSO, 100% Δ7-dafachronic acid; activation, % at 6.8 µM; 370,000 tested, 1.4% active; AID 652067;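 active = activation above the mean of all tested compounds plus 3 SD, cut at about 5.5% in these data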
DAX1 inh-1 = blocks DAX1 repression of SF-1 activated StAR promoter | HEK293T StAR-luciferase reporter, SF-1/DAX-1 repression relief | inhibition, % at 6.8 µM | 370,000 tested, 1.1% active | AID 652010;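 active = inhibition above the mean over all tested compounds plus 3 SD, cut at about 3.6% in these data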;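 note: higher inhibition means more luminescence from relief of DAX-1 repression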
ssDAF-12 act = S. stercoralis DAF-12 activation, primary screen; activation, % at 6.8 µM; 370,000 tested, 1% active; HEK293 ssDAF-12/GRIP1 lit1-tk-luc reporter, luminescence; % of 3 µM dafachronic acid response;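 active = activation above the mean over all tested compounds plus 3 SD, cut at about 0.9% in these data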
DAX1 inh-2 = inhibitors of human orphan nuclear receptor DAX1 (NR0B1); P51843; HEK293 Gal4-DAX1 luciferase reporter, luminescence; inhibition, % at 6.75 µM; 340,000 tested, 0.99% active; AID 504766;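 active = inhibition above the mean over all tested compounds plus 3 SD, cut at about 4.2% in these data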;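 note: inhibition shows as a rise in luminescence from relieved DAX1 repression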
Target sequence (P51843 207-470 limits assumed): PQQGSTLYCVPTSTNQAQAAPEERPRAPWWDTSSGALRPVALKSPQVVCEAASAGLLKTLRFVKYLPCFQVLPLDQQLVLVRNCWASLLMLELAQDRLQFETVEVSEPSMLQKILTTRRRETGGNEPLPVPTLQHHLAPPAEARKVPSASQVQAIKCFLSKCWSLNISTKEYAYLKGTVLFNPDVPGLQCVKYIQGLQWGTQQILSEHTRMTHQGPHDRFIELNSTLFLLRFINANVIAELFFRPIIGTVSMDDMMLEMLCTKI
Each line names hits and unclear results; the compound was inactive in the other large screens. Compounds with a hit are over-represented: about 4.8% of the library has one in this group of screens.

COC(=O)c1c(C)c[nH]c1C	DAX1 inh-2 5.3
COc1ccc(N=Nc2c(N)nn(C)c2N)cc1	ssDAF-12 act 1.2
O=C(O)Cn1c2ccccc2c2ccccc21	none
CCc1nccn1CCC(=O)N1CCc2c([nH]c3ccccc23)C1CC(C)C (configuration not stated)	hcDAF-12 act 5.6
FC(F)(F)c1nnc2c(Sc3ccccn3)nc3ccccc3n12	hcDAF-12 act 5.6
Cn1c(Cn2nnc3ccccc32)nnc1SCC(=O)NCc1ccc2c(c1)OCO2	none
O=C(COC(=O)c1c(F)cccc1Cl)NC1CCCCC1	ssDAF-12 act 1.0
CCCCOc1ccc(C(=O)NCCN2CCC(n3c(=O)[nH]c4ccccc43)CC2)cc1	none (no result: DAX1 inh-2)
COc1ccc(CNC(=O)Cn2nc(C)c3c(C)n(-c4ccc(C)cc4)nc3c2=O)cc1OC	none
CCCc1nc2ccc(C(=O)OC)cn2c1Cc1ccccc1OC	DAX1 inh-1 4.2 (no result: DAX1 inh-2)
CSc1nsc(SCC(=O)Nc2ccc(OC(C)=O)cc2)n1	hgDAF-12 ag 11.0
COc1ccc(NS(=O)(=O)NC(=O)c2c[nH]c3ccccc23)cc1	hcDAF-12 act 5.8
Cn1ccnc1SCC(=O)c1ccc2ccccc2c1	hgDAF-12 ag 13
COc1ccc(-c2ccc3sc4ccccc4c(=O)c3c2)cn1	hgDAF-12 ag 10
CC(=O)N1N=C(c2ccc(Br)cc2)OC12CCCC2	DAX1 inh-2 4.4
COc1cc(C(=O)Nc2nc3ccc(S(C)(=O)=O)cc3s2)cc(OC)c1C	none
Cc1ccc(S(=O)(=O)NN=C2CCc3ccccc32)cc1	ssDAF-12 act 1.6
Cc1ccc(-c2nc(N3CCN(C)CC3)c3ccccc3n2)cc1	hcDAF-12 act 6.3
Cc1ccccc1-c1nnc(SCC(=O)Nc2cccnc2Cl)o1	DAX1 inh-1 8.3
CN(C)CCN(C(=O)c1ccc2c(c1)OCCO2)c1nc2cc3c(cc2s1)OCO3	none
Cc1cccc(C(=O)N[C@@H]2CC[C@@]34CCCN3C(=O)CCC[C@H]4[C@H]2C)c1	none (no result: SMARCA2 act, DAX1 inh-1, DAX1 inh-2)
C#CCNC[C@@H]1CSCCS(=O)(=O)N1	ssDAF-12 act 0.9 (no result: DAX1 inh-2)
O=c1oc2ccccc2n1CCCOc1ccccc1	hgDAF-12 ag 11
Cc1ccc(C)c(NC(=O)CSc2nnc(CSc3nc(C)cc(C)n3)n2Cc2ccco2)c1	none
C=CCn1c(SCC2CCCCO2)nc2sc(CC)cc2c1=O (configuration not stated)	none
COc1cc(/C=C/C(=O)c2c(O)cc(C)oc2=O)cc(OC)c1O	none
CNC(=O)NC(=O)COC(=O)CCCOc1ccc(OC)cc1	DAX1 inh-2 5.6
CS(=O)(=O)Nc1ccc(-c2cnc3cccnn23)cc1	hgDAF-12 ag 12 (no result: DAX1 inh-2)
Fc1cccc2sc(Nc3nnc(-c4ccco4)o3)nc12	hgDAF-12 ag 13
CCCc1cc(=O)[nH]c(SCc2nc3ccccc3s2)n1	hcDAF-12 act 6.0
Cc1ccc(Cl)cc1N1CCN(S(C)(=O)=O)CC1	none
COC(=O)Cn1c(=NC(=O)C2CC2)sc2c(C)cc(C)cc21	none
C=CCOc1cccc(C2C(C(=O)c3ccco3)=C(O)C(=O)N2Cc2cccnc2)c1 (configuration not stated)	none
Cn1c(=O)c(-c2ccccc2N)nc2ccccc21	hcDAF-12 act 6.3
CC(=O)OCC(=O)C1(O)CCC2C3CCC4=CC(=O)CCC4(C)C3C(O)CC21C (configuration not stated)	DAX1 inh-1 3.7
NC(=S)c1cc2cc(Br)ccc2oc1=O	none
CC(/C=C/C=C/c1ccccc1)=N\NC(=O)c1cccnc1	DAX1 inh-2 4.5
O=C(NCc1ccco1)c1ccc2c(=O)n(-c3ccccc3)c(=S)[nH]c2c1	DAX1 inh-2 4.9
CC(=O)N1CCOc2ccc(S(=O)(=O)NCCc3ccc(C)cc3)cc21	none
O=C(CCn1c(=S)oc2ccccc21)NC1CCCCC1	ssDAF-12 act 5.3
CC1(C)Cc2c(cnn2-c2ccc(F)cc2)C(NC(=O)C2CCC2)C1 (configuration not stated)	DAX1 inh-1 4.3
COc1ccc(C(=O)CNc2ccc3ccccc3c2)cc1	hcDAF-12 act 5.9 (no result: DAX1 inh-2)
C=CCN1C(=O)[C@@H](CC(=O)N2CCSCC2)[C@]2(C(=O)OCC)CCCCC/C=C/12	none (no result: DAX1 inh-2)
Cc1ccccc1C(=O)NC(=S)NC1CCS(=O)(=O)C1 (configuration not stated)	none
Cc1cccc(C)c1NCc1n[nH]c(=S)n1-c1ccccc1	DAX1 inh-2 4.7
COC(=O)c1ccc(NC(=O)Nc2ccc(F)cc2F)cc1	hgDAF-12 ag 13
O=C(CCCc1ccccc1)c1ccccc1	hcDAF-12 act 5.6, DAX1 inh-2 4.9
Cc1ccc2c(c1)/C(=N/OC(=O)c1ccc(F)cc1)CCS2	none
O=C1NCCNC1(c1c[nH]c2ccccc12)C(F)(F)F (configuration not stated)	ssDAF-12 act 1.4
CC1CN(C(=S)NC(=O)c2ccc(Cl)cc2)CC(C)O1 (configuration not stated)	none
O=C(CCN1C(=O)/C(=C/c2ccc(F)cc2)SC1=S)NNC(=O)c1cccnc1	DAX1 inh-2 4.3
C/C(=N\NC(=S)Nc1ccc(F)cc1)c1ccc2c(c1)OCCO2	none
O=C(CCN1C(=O)c2cccc3cccc(c23)C1=O)N1CCOCC1	hgDAF-12 ag 13
Cc1ccc(NC(=O)C2CCN(S(=O)(=O)c3cccc4cccnc34)CC2)nc1	none
O=C(Nc1nccs1)c1ccc(COc2ccccc2)o1	hgDAF-12 ag 11
O=C(N/N=C/C=C/c1ccccc1)c1cccs1	none
CN(CCO)c1cccc2c1S(=O)(=O)N(Cc1cn(Cc3cccc(C(F)(F)F)c3)nn1)Cc1ccccc1O2	none (no result: DAX1 inh-2)
FC(F)Oc1ccc(C2N=C(c3ccccc3)NO2)cc1 (configuration not stated)	hgDAF-12 ag 13
Cc1ccc(/C=C2\CCC(C3CCCC3)C2=O)cc1 (configuration not stated)	ssDAF-12 act 0.9, DAX1 inh-2 4.5
COc1cc2[nH]c(=O)n(CCC(=O)N3CCc4ccccc4C3)c(=O)c2cc1OC	none
NNC(=S)Nc1cccc(Cl)c1	none
C/C(Cn1cnc([N+](=O)[O-])n1)=N\NC(=O)c1ccccc1F	hgDAF-12 ag 11
NNC(=O)c1cccc(COc2cccc(Br)c2)c1	none
CCCC(=O)Nc1nnc(SCC(=O)Nc2ccc3c(c2)OCCO3)s1	ssDAF-12 act 1.5
O=[N+]([O-])c1cccc(-c2nnc(-c3ccc4c(c3)OCO4)o2)c1	none
CC(C)(C)c1cc(CN2CCCCC2)cc(C(C)(C)C)c1O	none (no result: DAX1 inh-2)
CC1=C(C(=O)Nc2ccccn2)C(c2ccc(Cl)cc2)NC(=S)N1 (configuration not stated)	none
